# High-throughput results as filed in PubChem BioAssay.
# ERp5 block: inhibitors of human ERp5 | Q15084 | ERp5 insulin aggregation, absorbance 650 nm, 90 min | inhibition, % at 9.99 µM | 350,000 tested, 0.05% active;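 active = mean replicate inhibition above about 25%, with every replicate also reaching it, limit read from the data, passing the limit was not always enough; inconclusive = only one of those two criteria met; inactive = neither criterion met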
# Rtt109 HAT inh: inhibitors of Candida albicans Rtt109/Vps75 histone acetyltransferase. purified Rtt109/Vps75, ThioGlo CoA-SH fluorescence, 4 h. inhibition, % at 34.9 µM. AID 540336. Q5AAJ8. 330,000 tested, 0.16% active;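 active = inhibition of at least 50% in every replicate; inconclusive = best replicate reaches 50% inhibition but some replicates fall short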
# Target sequence (Q5AAJ8 whole entry, looked up): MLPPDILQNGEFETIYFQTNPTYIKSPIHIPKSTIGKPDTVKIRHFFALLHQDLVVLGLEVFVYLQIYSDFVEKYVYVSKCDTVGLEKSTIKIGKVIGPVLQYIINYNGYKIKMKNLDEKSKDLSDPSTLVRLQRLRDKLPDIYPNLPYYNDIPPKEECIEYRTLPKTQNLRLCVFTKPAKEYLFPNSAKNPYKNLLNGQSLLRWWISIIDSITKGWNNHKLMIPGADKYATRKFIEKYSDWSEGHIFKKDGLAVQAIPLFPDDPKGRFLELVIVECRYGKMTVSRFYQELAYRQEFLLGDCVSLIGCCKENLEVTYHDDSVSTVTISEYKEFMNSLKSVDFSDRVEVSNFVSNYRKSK
# DENV2 CPE: protects cells from dengue virus 2 cytopathic effect; DENV2-infected cells, cytopathic effect rescue, plate reader; CPE inhibition, % at 9.99 µM; 350,000 tested, 1.7% active; in the data active = CPE inhibition above about 20%, passing the limit was not always enough; inconclusive = no clear call, values can overlap the other calls; tested in BHK-21 cells;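 note: 0% = median of neutral control wells and 100% = median of positive control wells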
# PDI turbidity: PDI (human) enzyme inhibition; 350,000 tested, 0.052% active; P07237; inhibition, % at 10 µM; PDI insulin aggregation turbidity, A650, 90 min;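 active = mean inhibition across replicates of 30% or more, whatever share of single replicates reach that level; inconclusive = mean inhibition below 30% while every single replicate reaches 30%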
# SIRT5 block: sirtuin-5 (human) deacylase inhibition. Purified SirT5, succinyl-peptide AMC, trypsin-coupled fluorescence. inhibition, % at 15 µM. 330,000 tested, 1.1% active; in the data active = inhibition above about 15%; inconclusive = no clear call, values can overlap the other calls
# Numbers without * were called inactive; ? = inconclusive; . = no result given. Hits are enriched below; roughly 2.3% of the tested compounds scored in any of these assays.
SMILES,ERp5 block,Rtt109 HAT inh,DENV2 CPE,PDI turbidity,SIRT5 block
C[C@H](O)C#Cc1ccc2c(c1)O[C@@H](CN(C)Cc1ccc(-c3ccccc3)cc1)[C@H](C)CN([C@H](C)CO)S2(=O)=O,-3,.,0,.,28*
CNC[C@@H]1OCCCC[C@H](C)Oc2ccc(NS(=O)(=O)c3c(C)noc3C)cc2C(=O)N([C@@H](C)CO)C[C@H]1C,.,.,123*,.,.
CC(C)CCN1C(=O)c2ccccc2C1c1nnnn1-c1ccc2c(c1)OCCO2 (stereo not given),-2,.,-2,.,25*
COc1ccc(CNC(=O)C2CCCN2S(=O)(=O)c2ccc(C)cc2)cc1 (stereo not given),.,0,.,-3,.
O=C(C[C@H]1CC[C@@H]2[C@H](COC[C@H](O)CN2Cc2cccc(C(F)(F)F)c2)O1)NCCc1ccccc1,-24,.,15,.,-3
O=C(C[n+]1ccsc1)c1ccccc1,1,6,31*,3,2
Cc1noc(C)c1NC(=O)N(C)C[C@@H]1Oc2ccc(NS(=O)(=O)c3cn(C)cn3)cc2CC(=O)N([C@@H](C)CO)C[C@H]1C,-1,.,5,.,5
O=C1C=CC(=O)c2c(O)c(CO)c(CO)c(O)c21,-6,8,-12,2,15*
COc1ccc(C)cc1S(=O)(=O)n1ccnc1C,-2,2,-5,12,112*
CCOC(=O)C1C(c2cccs2)NC(=O)NC1(O)C(F)(F)F (stereo not given),2,-8,11,-1,17*
C[C@@H]1CN([C@H](C)CO)C(=O)c2cccc(NS(=O)(=O)c3ccc(F)cc3)c2O[C@@H]1CN(C)C(=O)Nc1ccc2c(c1)OCO2,-15,.,24*,.,-7
CCc1ccc2cc(F)cc(F)c2n1,14,.,-4,.,-4
CCC(=O)N1CCCCN2[C@H](CO)[C@H](c3ccc(-c4cccc(C#N)c4)cc3)[C@@H]2C1,-3,.,-3,.,21*
CN1C(=O)c2cc(NC(=O)C3CC3)ccc2OC[C@H]2O[C@@H](CC(=O)NCCN3CCCC3)CC[C@H]21,-1,.,4,.,-3
C[C@H]1CN([C@@H](C)CO)C(=O)Cc2cc(NS(=O)(=O)c3cccs3)ccc2O[C@@H]1CN(C)S(=O)(=O)c1ccccc1,12,.,41*,.,-3
C[C@H](CO)N1C[C@H](C)[C@@H](CN(C)S(=O)(=O)c2cccs2)Oc2ccc(NS(=O)(=O)c3ccc(F)cc3)cc2CC1=O,-1,.,.,.,5
Cc1noc(C)c1S(=O)(=O)N(C)C[C@@H]1Oc2ccc(NS(=O)(=O)c3ccccc3)cc2CC(=O)N([C@H](C)CO)C[C@H]1C,3,.,-13,.,-4
C/C=C/c1ccc([C@@H]2[C@@H](CO)N(CCC(F)(F)F)C23CN(C(C)=O)C3)cc1,.,.,3,.,.
COc1ccc(S(=O)(=O)N(C)C[C@H]2Oc3ccc(NS(=O)(=O)c4ccccc4)cc3CC(=O)N([C@H](C)CO)C[C@@H]2C)cc1,0,2,-16,-3,17*
CCNC(=O)C[C@H]1CC[C@@H]2[C@@H](COc3ccc(NC(=O)Cc4cccs4)cc3C(=O)N2C)O1,-3,.,9,.,-2
O=C(C[C@@H]1C[C@@H]2c3cc(NC(=O)C4CCC4)ccc3O[C@@H]2[C@@H](CO)O1)NCc1ccc2c(c1)OCO2,-8,.,5,.,3
Cc1ccc(S(=O)(=O)N(C)C[C@H]2Oc3ccc(NC(=O)CCCCCC(=O)Nc4ccccc4N)cc3CC(=O)N([C@@H](C)CO)C[C@@H]2C)cc1,4,.,-4,.,-3
Cc1csc(/C(=N/OC(=O)c2ccco2)C(N)=O)n1,-2,1,35*,1,4
C[C@@H]1CN([C@H](C)CO)C(=O)Cc2cc(NC(=O)Nc3cccc4ccccc34)ccc2O[C@@H]1CN(C)Cc1ccc(Cl)c(Cl)c1,-2,.,-1,.,1
C[C@H]1CCCCO[C@@H](CN(C)CC2CCCCC2)[C@@H](C)CN([C@@H](C)CO)C(=O)c2cc(NC(=O)NC3CCCCC3)ccc2O1,.,.,-15,.,.
SMILES,ERp5 block,Rtt109 HAT inh,DENV2 CPE,PDI turbidity,SIRT5 block
COc1ccc(CNC(=O)C[C@H]2C(=O)N(Cc3ccccc3)C[C@@H]2Cc2ccccc2)cc1,13,11,30*,-4,-4
O=C(NCCc1ccccc1)[C@H]1[C@H](CO)[C@H]2Cn3c(cccc3=O)[C@@H]1N2C(=O)C1CCC1,2,.,1,.,8
CCC(=O)N[C@@H]1CC[C@@H](CC(=O)OC)O[C@H]1CO,-6,.,-7,.,8
O=C(c1cccnc1)N1CC[C@@H]2[C@@H](CO)Nc3ccc(C4=CCCCC4)cc3[C@@H]21,7,.,?,.,17*
C[C@H](CO)N1C[C@H](C)[C@H](CN(C)CC2CCCCC2)OCCCC[C@H](C)Oc2ccc(NS(=O)(=O)c3ccccc3)cc2C1=O,1,.,-9,.,2
COc1cccc(NC(=O)N2CC(=O)N3[C@H](CO)[C@H](c4ccc(C#CCC5CCCC5)cc4)[C@@H]3C2)c1,-5,.,6,.,24*
Cc1cnc(NC(=O)C2CC(=O)N(c3ccc4c(c3)OCCO4)C2)s1 (stereo not given),-1,2,-6,-14,.
COC(=O)c1ccc2nc(-c3ccc(C)cc3)c(CC(C)(C)C)n2c1,-3,.,-2,.,15*
CO[C@@H]1CN(C)C(=O)c2ccc(NC(C)=O)cc2OC[C@H](C)N(C(=O)C2CC2)C[C@@H]1C,-1,.,6,.,-5
C[C@@H]1CN([C@@H](C)CO)C(=O)c2cc(NC(=O)c3ccncc3)ccc2O[C@@H](C)CCCCO[C@H]1CN(C)Cc1ccccc1,11,.,1,.,-6
Cc1cc(C)c(NC(=O)CSc2nc3ncc(Br)cc3[nH]2)c(C)c1,-1,-5,2,7,19*
CCOc1cc(C(=O)OC(C)C(=O)Nc2ccc(S(N)(=O)=O)cc2)ccc1OCC(=O)N1CCOCC1 (stereo not given),-2,-9,5,0,19*
CCCCN1C(Nc2ccccc2)=NC[C@@H]1Cc1ccccc1,4,-7,22*,-1,.
O=C(C[C@H]1CC[C@H](NC(=O)NC2CCCC2)[C@H](CO)O1)NCc1ccc(F)cc1,-3,.,-3,.,1
C[C@@H]1CN([C@H](C)CO)C(=O)Cc2cc(NC(=O)Nc3ccc(F)cc3)ccc2O[C@@H]1CN(C)S(=O)(=O)c1ccccc1,1,.,19,.,7
Cc1noc(C)c1NC(=O)Nc1ccc2c(c1)CC(=O)N([C@H](C)CO)C[C@H](C)[C@H](CN(C)C(=O)Nc1cccc3ccccc13)O2,-11,.,63*,.,0
O=C(Nc1ccc(Oc2cccnc2)cc1)C1CCN(Cc2cc(Cl)ccc2O)CC1,3,59*,2,4,-4
CCCN(C)C[C@@H]1Oc2cc(-c3ccccc3OC)ccc2S(=O)(=O)N([C@@H](C)CO)C[C@@H]1C,-13,.,1,.,-15
CCS(=O)(=O)N1CC2(CN(Cc3ccccc3F)[C@@H](CO)c3[nH]c4cc(OC)ccc4c32)C1,1,.,20*,.,3
C[C@H](NC(=O)N(C)C[C@H]1OCc2ccccc2-c2c(n(C)c3ccccc23)C(=O)N([C@H](C)CO)C[C@H]1C)c1ccccc1,-3,.,32*,.,3
O=C(C[C@H]1CC[C@H](NC(=O)Nc2cc(F)ccc2F)[C@H](CO)O1)NCc1ccncn1,-9,.,0,.,-1
C[C@@H]1CN([C@@H](C)CO)C(=O)c2cc(NS(C)(=O)=O)ccc2O[C@H]1CN(C)Cc1ccc(-c2ccccc2)cc1,3,.,32*,.,2
C[C@@H]1CN([C@@H](C)CO)C(=O)c2cccc(NC(=O)Nc3ccc(F)cc3)c2O[C@H]1CN(C)C(=O)NC1CCCCC1,2,.,-6,.,-3
C[C@@H]1CCCCO[C@@H](CN(C)CC2CCCCC2)[C@@H](C)CN([C@H](C)CO)C(=O)c2cc(NC(=O)CCC(F)(F)F)ccc2O1,.,.,63*,.,.
